This is an account of results in PubChem BioAssay.

As usually defined, the inhibition is the relative decrease from the control value, in per cent.

Test [1] is described as follows: antimalarial activity against Dd2 strain (AID 2302;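 active means growth inhibition above 50% at the single 2 µM test dose, taken to imply half-maximal potency below 2 µM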;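 further: 0% = DMSO untreated growth and 100% = chloroquine plus artemisinin killed control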). The settings on record: P. falciparum Dd2 in RBCs, LDH growth readout, 72 h; at 2 µM; stronger effect = higher value.
Test [2] can be described thus: human hepatoma cell viability loss – ATP luminescence, cytotoxicity control for P. falciparum antimalarial project, primary screen (AID 2303;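 active means inhibition above 50%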;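 further: 0% = DMSO wells and 100% = digitonin-killed cells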). Particulars: HepG2 viability, 24-48 h, at 10 µM, stronger effect = higher value.
For test [3], the target named is L-lactate dehydrogenase (Plasmodium falciparum (isolate CDC / Honduras)) (UniProt Q27743). Description: PfLDH activity inhibition – cell lysate, 3D7 strain, counter-screen for P. falciparum growth inhibition project (AID 2304).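 Further: 0% = vehicle and 100% = reference inhibitor.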 The settings on record: P. falciparum 3D7 crude extract, LDH APAD/NBT absorbance; at 2 µM; stronger effect = higher value.
Sequence of L-lactate dehydrogenase (Plasmodium falciparum (isolate CDC / Honduras)) (Q27743 whole entry, looked up): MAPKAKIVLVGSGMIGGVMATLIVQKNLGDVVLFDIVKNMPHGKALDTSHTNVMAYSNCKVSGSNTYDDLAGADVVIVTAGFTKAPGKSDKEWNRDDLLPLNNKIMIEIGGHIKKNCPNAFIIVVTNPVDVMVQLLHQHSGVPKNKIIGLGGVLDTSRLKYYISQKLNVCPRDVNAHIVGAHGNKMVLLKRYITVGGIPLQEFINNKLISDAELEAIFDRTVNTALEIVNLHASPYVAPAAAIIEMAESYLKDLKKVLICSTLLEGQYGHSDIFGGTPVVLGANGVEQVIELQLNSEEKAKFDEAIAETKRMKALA
A short description of test [4]: inhibition of 3D7 malaria parasite growth – strain 3D7 (AID 2306).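 Further: 0% = DMSO wells and 100% = chloroquine plus artemisinin control wells.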 Particulars: P. falciparum 3D7 erythrocytic growth, LDH absorbance, 72 h; at 2 µM; stronger effect = higher value.
Test [5] addresses Calcium-dependent protein kinase 1 (Plasmodium falciparum (isolate 3D7)) (UniProt P62344). Nature of the test: PfCDPK1 kinase inhibitors, biochemical, TCAMS library (AID 1159585; cut-off not given, nearly all actives have IC50 up to about 0.98 µM;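 further: inhibitors leave more ATP so luminescence rises with inhibition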). The settings on record: recombinant PfCDPK1, Kinase-Glo ATP depletion luminescence. For orientation: In Kinase-Glo more light means more ATP remaining.
In test [6] the target is Plasmodium falciparum protein kinase 6 (PK6, PF3D7_1337100) (UniProt Q8IDW1). Nature of the test: PfPK6 kinase inhibitors, biochemical, TCAMS library (AID 1159586). The settings on record: recombinant PfPK6, Kinase-Glo ATP depletion luminescence.
Sequence of Plasmodium falciparum protein kinase 6 (PK6, PF3D7_1337100) (Q8IDW1 1-305): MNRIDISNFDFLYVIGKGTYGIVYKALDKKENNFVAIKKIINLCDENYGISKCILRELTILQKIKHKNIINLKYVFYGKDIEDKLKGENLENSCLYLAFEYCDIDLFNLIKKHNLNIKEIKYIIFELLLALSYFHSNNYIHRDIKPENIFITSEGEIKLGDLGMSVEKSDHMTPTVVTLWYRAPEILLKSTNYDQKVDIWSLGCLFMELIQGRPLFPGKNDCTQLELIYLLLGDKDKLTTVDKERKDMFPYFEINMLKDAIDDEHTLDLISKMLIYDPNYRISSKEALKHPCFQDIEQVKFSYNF
Test [7] has as its target Protein kinase 7 (PK7), Plasmodium falciparum 3D7 (PF3D7_0213400) (UniProt Q7YTF7). Nature of the test: inhibition of Plasmodium PK7 catalytic activity – biochemical, TCAMS antimalarial set, Kinase-Glo luminescence (AID 1159587). The settings on record: recombinant PfPK7, Kinase-Glo ATP depletion luminescence.
Test [8] deals with Calcium-dependent protein kinase 4 (Plasmodium falciparum (isolate 3D7)) (UniProt Q8IBS5). Nature of the test: PfCDPK4 kinase inhibitors, biochemical, TCAMS library (AID 1159588; cut-off not given, nearly all actives have IC50 up to about 0.91 µM). The settings on record: recombinant PfCDPK4, Kinase-Glo ATP depletion luminescence.
Sequence of Calcium-dependent protein kinase 4 (Plasmodium falciparum (isolate 3D7)) (Q8IBS5 whole entry, looked up): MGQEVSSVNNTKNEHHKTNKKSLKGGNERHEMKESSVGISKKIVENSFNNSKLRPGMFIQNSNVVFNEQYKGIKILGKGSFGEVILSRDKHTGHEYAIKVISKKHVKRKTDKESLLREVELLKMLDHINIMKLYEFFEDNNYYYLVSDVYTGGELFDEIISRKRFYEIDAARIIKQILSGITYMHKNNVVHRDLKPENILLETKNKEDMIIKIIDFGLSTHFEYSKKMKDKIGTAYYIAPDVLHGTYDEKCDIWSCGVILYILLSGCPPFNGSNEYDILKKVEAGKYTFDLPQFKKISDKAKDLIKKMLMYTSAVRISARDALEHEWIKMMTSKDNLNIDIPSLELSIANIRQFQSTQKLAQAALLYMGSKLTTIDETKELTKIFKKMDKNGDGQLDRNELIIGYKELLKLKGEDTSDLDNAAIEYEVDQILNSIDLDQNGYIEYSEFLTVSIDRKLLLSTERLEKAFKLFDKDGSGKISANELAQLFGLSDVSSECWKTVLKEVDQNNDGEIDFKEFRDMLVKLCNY

The structures appear in SMILES notation. Values without a mark were called inactive. For some of these results: Potency and affinity values are given separately. Active and inactive are the calls of the source. Unless noted, how the calls were made is not given here.

Sequence of Calcium-dependent protein kinase 1 (Plasmodium falciparum (isolate 3D7)) (P62344 whole entry, looked up): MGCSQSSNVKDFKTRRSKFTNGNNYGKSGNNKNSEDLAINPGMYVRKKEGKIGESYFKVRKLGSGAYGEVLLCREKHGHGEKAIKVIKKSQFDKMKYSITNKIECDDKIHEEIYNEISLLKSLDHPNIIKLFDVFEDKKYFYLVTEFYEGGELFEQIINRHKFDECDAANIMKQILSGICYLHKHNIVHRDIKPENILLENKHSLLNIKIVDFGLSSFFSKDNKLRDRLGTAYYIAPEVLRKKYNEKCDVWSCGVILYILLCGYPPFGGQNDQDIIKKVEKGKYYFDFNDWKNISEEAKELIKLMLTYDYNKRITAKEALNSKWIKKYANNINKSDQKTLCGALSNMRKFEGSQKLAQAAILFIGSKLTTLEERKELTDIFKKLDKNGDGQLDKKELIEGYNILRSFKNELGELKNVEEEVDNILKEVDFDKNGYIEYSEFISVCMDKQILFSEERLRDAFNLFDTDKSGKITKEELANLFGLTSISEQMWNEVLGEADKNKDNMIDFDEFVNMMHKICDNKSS
Sequence of Protein kinase 7 (PK7), Plasmodium falciparum 3D7 (PF3D7_0213400) (Q7YTF7 1-343): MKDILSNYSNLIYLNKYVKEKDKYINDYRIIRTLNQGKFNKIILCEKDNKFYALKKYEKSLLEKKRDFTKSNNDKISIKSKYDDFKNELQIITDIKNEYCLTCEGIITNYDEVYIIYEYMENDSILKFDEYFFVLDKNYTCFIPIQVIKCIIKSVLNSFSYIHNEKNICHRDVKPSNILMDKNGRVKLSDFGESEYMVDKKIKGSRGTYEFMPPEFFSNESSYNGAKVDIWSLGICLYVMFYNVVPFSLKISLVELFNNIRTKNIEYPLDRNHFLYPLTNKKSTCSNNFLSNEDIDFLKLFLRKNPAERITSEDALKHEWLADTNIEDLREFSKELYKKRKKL

Consider `CCc1nc(N)nc(N)c1-c1ccc(F)c(F)c1`, for which the growth inhibition in test [1] was -1%; in test [4], 98% (active). Besides, the results for the inhibition in test [2] and in test [3] were 58% (active) and -3%, respectively. Besides, the result in test [5], in test [6], in test [7] and in test [8] was inactive.

Regarding `CC(=O)Nc1nc(C(=O)Nc2cccc(-c3cccc(-c4nc5ccccc5[nH]4)c3)c2)cs1`, the results for the growth inhibition in test [1] and in test [4] were 82% (active) and 100% (active), respectively. Moreover, the inhibition in test [2] was 31%; in test [3] it was 0%. Moreover, the outcome in test [5], in test [6], in test [7] and in test [8] was inactive.

Turning to `N#Cc1ccc(NC(=NC2Cc3ccccc3C2)Nc2cccc(Cl)c2Cl)c(O)c1`, the growth inhibition in test [1] is 77% (active); in test [4], 94% (active). For the same compound, the values for the inhibition in test [2] and in test [3] were 15% and -10%, respectively. The outcome in test [5], in test [6], in test [7] and in test [8] was inactive.

As for `CCN(CCNC(=O)Cn1c(C)cc2cc([N+](=O)[O-])ccc21)c1cccc(C)c1`, the growth inhibition in test [1] is 95% (active); in test [4] it was 97% (active). The inhibition in test [2] was -3%; in test [3], 6%. The result in test [5], in test [6], in test [7] and in test [8] was inactive.

On to `O=C(/C=C/c1ccc(Cl)c(Cl)c1)NCCCCCN1CCC(CCNC(=O)c2snnc2-c2ccccc2)CC1`, for which the figures for the growth inhibition in test [1] and in test [4] were 1% and 89% (active), respectively. For the same compound, the inhibition is 54% (active) in test [2] and -2% in test [3]. Moreover, the result in test [5], in test [6], in test [7] and in test [8] was inactive.

`Cc1cc(N[C@@H](Cc2ccccc2)C(=O)NCCOc2ccccc2)nc(NCc2ccccc2C)n1`: the growth inhibition was 80% (active) in test [1] and 100% (active) in test [4]. The inhibition in test [2] is 32%; in test [3], -3%. Further, the result in test [5], in test [6], in test [7] and in test [8] was inactive.

In the case of `O=C(CSc1nccn1C1CCCCC1)Nc1cc(C(F)(F)F)ccc1Cl`, the growth inhibition in test [1] is 95% (active); in test [4], 96% (active). Also, the inhibition in test [2] is 2%; in test [3], -1%. Also, the outcome in test [5], in test [6], in test [7] and in test [8] was inactive.

Regarding `Cc1ccc(-c2nnc(Nc3ccc(OCC(N)=O)cc3)c3ccccc23)cc1S(=O)(=O)NCC1CCCO1` (stereo not given), the growth inhibition in test [1] was 70% (active); in test [4], 92% (active). Also, the inhibition in test [2] was 0%; in test [3], -2%. Moreover, the outcome in test [5], in test [6], in test [7] and in test [8] was inactive.

Consider `COc1ccc(OC)c(Cc2cnc3nc(N)nc(N)c3c2C)c1`, for which the growth inhibition is 97% (active) in test [1] and 92% (active) in test [4]. The inhibition in test [2] was 68% (active); in test [3], 5%. The result in test [5], in test [6], in test [7] and in test [8] was inactive.

Consider `COc1cccc(-c2nn(C)c3sc(C(=O)Nc4cccnc4)cc23)c1`, for which the growth inhibition in test [1] is 34%; in test [4], 86% (active). Also, the results for the inhibition in test [2] and in test [3] were 1% and -2%, respectively. Also, the result in test [5], in test [6], in test [7] and in test [8] was inactive.

Consider `N#Cc1cncc(-c2nc3c(N4CCCC(N)C4)cccc3n2CCNCc2ccccc2)c1` (stereo not given), for which the growth inhibition in test [1] is 1%; in test [4], 101% (active). In addition, the inhibition is 8% in test [2] and -1% in test [3]. In addition, the result in test [5], in test [6], in test [7] and in test [8] was inactive.

As to `COc1cccc(Nc2nc(C)cc(NC3CCCC3)n2)c1`, the results for the growth inhibition in test [1] and in test [4] were 79% (active) and 101% (active), respectively. Besides, the inhibition in test [2] was 41%; in test [3], 1%. The outcome in test [5], in test [6], in test [7] and in test [8] was inactive.

For `c1cc(CNCC2CCCO2)cc(-c2cccc(-c3nc4ccccc4[nH]3)c2)c1` (stereo not given), the results for the growth inhibition in test [1] and in test [4] were 7% and 100% (active), respectively. Also, the inhibition in test [2] was 15%; in test [3], 3%. Besides, the outcome in test [5], in test [6], in test [7] and in test [8] was inactive.

For `O=c1c2ccc(F)cc2sn1-c1ccc(Cl)cc1`, the growth inhibition was 11% in test [1] and 98% (active) in test [4]. Besides, the inhibition in test [2] was 8%; in test [3], -2%. The outcome in test [5], in test [6], in test [7] and in test [8] was inactive.

For `COC(=O)Nc1cc(C(F)(F)F)ccc1N1CCC(CNS(=O)(=O)c2ccc(OC)cc2)CC1`, the growth inhibition is 95% (active) in test [1] and 99% (active) in test [4]. The inhibition in test [2] is 13%; in test [3] it was 0%. Besides, the outcome in test [5], in test [6], in test [7] and in test [8] was inactive.

For `C#Cc1cccc(NC(=O)[C@H](CC2CCCCC2)Nc2ccc(C#N)c3ccccc23)c1`, the growth inhibition in test [1] is 99% (active); in test [4], 100% (active). For the same compound, the inhibition in test [2] was 48%; in test [3] it was -1%. In addition, the outcome in test [5], in test [6], in test [7] and in test [8] was inactive.

As for `CCN(CC)CCN(Cc1ccc(-c2ccc(C(F)(F)F)cc2)cc1)C(=O)Cn1c(CCc2ccc(F)cc2)nc(=O)c2ccccc21`, the growth inhibition is 58% (active) in test [1] and 97% (active) in test [4]. Also, the inhibition in test [2] is 42%; in test [3] it was -3%. Besides, the result in test [5], in test [6], in test [7] and in test [8] was inactive.

In the case of `COc1ccc2nccc([C@@H](O)CN3CCC(NC(=O)c4cc5cccnc5[nH]4)CC3)c2c1`, the results for the growth inhibition in test [1] and in test [4] were 6% and 94% (active), respectively. Also, the inhibition in test [2] was -8%; in test [3], 2%. The outcome in test [5], in test [6], in test [7] and in test [8] was inactive.

Consider `Cn1nccc1C(=O)NCCNCc1cccc(-c2cccc(-c3nc4ccc(C(F)(F)F)cc4[nH]3)c2)c1`, for which the figures for the growth inhibition in test [1] and in test [4] were 99% (active) and 102% (active), respectively. Also, the inhibition in test [2] is 39%; in test [3] it was -7%. Moreover, the outcome in test [5], in test [6], in test [7] and in test [8] was inactive.

Turning to `CN1CCCC1CCNc1ncc2c(-c3ccc(NC(=O)Nc4cc(C(F)(F)F)ccc4F)cc3)nn(C)c2n1` (stereo not given), the growth inhibition in test [1] is 72% (active); in test [4], 96% (active). The inhibition in test [2] was 74% (active); in test [3] it was 0%. For the same compound, the outcome in test [5], in test [6], in test [7] and in test [8] was inactive.
